Screening results deposited in PubChem BioAssay by National Center for Advancing Translational Sciences (NCATS).
Shiga toxin inh = blocks Shiga toxin action in Vero cells; Vero cells, Shiga toxin protein synthesis inhibition reporter; inhibition, % at 38.7 µM; 9.2% of 290,000 active; in the data active = inhibition mostly above about 28%, no sharp cut-off; inactive = mostly below about 43%
Giardia FBPA inh = inhibitors of Giardia lamblia fructose-1,6-bisphosphate aldolase; 0.71% of 290,000 active; purified Giardia FBPA; Potency, µM (highest dose often 59.6 µM), actives largely listed as inhibitors; AID 2451; note: nearly all actives have a fitted effect of over 55% in size
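Giardia FBPA (40 nM reagent) was preincubated 10 min at RT with compound (up to 57.5 uM final), then substrate plus GAPDH/TPI/NAD/arsenate coupling system with diaphorase/resazurin was added; resorufin fluorescence (525/598 nm) was read after 20 min.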
CHX counter = counter-screen hit for Shiga toxin inhibitors, cycloheximide | cell reporter, cycloheximide protein synthesis inhibition counterscreen | max response, % | 12% of 300,000 active; in the data active = max response mostly above about 13%, no sharp cut-off; inactive = mostly below about 14%; note: read at 38.3 µM for the half of the compounds with a filed dose
LmPK inh = LmPK (Leishmania mexicana) enzyme inhibition. purified LmPK, Kinase-Glo ATP luminescence, 1 h. Potency, µM (series often up to 57.5 µM), most hits filed as inhibitors. 0.37% of 290,000 active. AID 1721
Target sequence (Q27686 whole entry, looked up): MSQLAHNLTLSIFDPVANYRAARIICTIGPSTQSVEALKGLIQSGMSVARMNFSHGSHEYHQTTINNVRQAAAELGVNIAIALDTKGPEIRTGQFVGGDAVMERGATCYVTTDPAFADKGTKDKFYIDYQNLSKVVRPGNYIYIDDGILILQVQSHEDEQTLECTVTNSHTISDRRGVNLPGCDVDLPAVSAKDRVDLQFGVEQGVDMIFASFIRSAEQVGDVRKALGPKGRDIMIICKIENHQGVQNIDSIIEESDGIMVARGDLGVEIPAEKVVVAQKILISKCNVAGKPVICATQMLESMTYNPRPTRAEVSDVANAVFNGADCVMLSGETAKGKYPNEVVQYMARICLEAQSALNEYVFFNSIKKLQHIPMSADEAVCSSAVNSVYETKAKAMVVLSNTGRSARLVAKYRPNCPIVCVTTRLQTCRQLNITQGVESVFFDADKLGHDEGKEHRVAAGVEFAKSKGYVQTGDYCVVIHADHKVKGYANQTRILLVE
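ATP generated from ADP (0.1 mM) and PEP (0.5 mM) by 0.1 nM LmPK over 1 h at room temperature (pH 7.2 imidazole buffer) was detected by coupled luciferase luminescence. Values were normalized to uninhibited and no-enzyme wells.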
NS1 function inh = influenza NS1 inhibition; Potency, µM (titrated, usually from 46.1 µM); 0.4% of 270,000 active; calls by dose curve; note: actives are rising curves; nearly all actives have a fitted effect of over 50% in size
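A cell-based growth assay was used: compounds that relieve NS1-induced slow growth of budding yeast raise OD600. Assay medium was yeast nitrogen base with ammonium sulphate and -URA supplement, pH 6.0, with 2% galactose.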
Numbers stand for hits; i = inactive; ? = inconclusive; nt = no result given; [ ] = dose if it differs, or a comment. The list is not random: actives were taken first. Their share in the collection is about 14%. Unless noted, calls come from the whole dose curve; as a rule, active = well fitted curve in the direction sought with a large enough effect; inconclusive = small, poorly fitted or top-dose-only effect, or another doubt; inactive = no such curve, though single readings can be large; an effect the other way counts as inactive or inconclusive.

SMILES	Shiga toxin inh	Giardia FBPA inh	CHX counter	LmPK inh	NS1 function inh
O=C(NCCSc1ccc(Br)cc1)c1ccccc1	i	i	i	i	nt
COc1ccccc1NC(CC(=O)c1ccccc1)C(=O)OCC(=O)c1ccc(C)cc1 (centres undefined)	73	i	33	i	i
CCCCc1cc(O)c(CCCC)c(O)c1	40	i	39	i	i
Cc1ccc(C(=O)Nc2cnc3sc(C)nn3c2=O)cc1	58	i	37	i	i
O=S(=O)(c1ccc2c(c1)OCCO2)N1CCN(S(=O)(=O)c2cc(F)c(Br)cc2F)CC1	i	nt	i	nt	nt
Cc1ccc(/C=C/C(=O)c2ccc(N3CCOCC3)cc2)s1	i	i	27	i	nt
CC(C)(C)NC(=O)c1ccc(NC(=O)c2ccccc2-c2ccccc2C(=O)O)cc1	i	i	i	i	i
CCCCc1c(C)c(C#N)c2[nH]c3ccccc3n2c1=O	i	?	i	i	i
CCn1c2ccccc2c2nnc(SCCN3CCOCC3)nc21	nt	?	i	i	i
COC(=O)c1sc(NC(=O)c2oc3ccccc3c2C)nc1C	37.6	i	28.1	i	i[9.22 µM]
CCOC(=O)C1CCN(Cc2ccc(OC)c(C)c2OC)CC1	i	i	i	i	i
C/C(Cn1cnc([N+](=O)[O-])n1)=N\NC(=O)c1cccc(F)c1	96	i	25	i	i
O=[N+]([O-])c1cccc(CSc2nc3ccccc3[nH]2)c1	i	i	13.2	i	i
CSc1ncc(-c2ccccc2)cn1	i	i	47	i	nt
O=C(N/N=C/c1ccccc1)c1ccco1	100	i	36	?	i
CCOC(=O)Cc1csc(NC(=O)c2ccc3c(c2)OCO3)n1	40	i	15	i	i
c1ccc(-c2nccc(-c3ccc(-n4cnc5ccccc54)cc3)n2)cc1	i	i	i	i	i
CC(C)NC(=O)CCCOc1ccc(Cl)cc1Cl	i	i	34.0	i	i
Cc1ccccc1NC(=O)c1ccco1	nt	i	i	i	i
O=C(O)c1cc(NC(=O)c2cccc(F)c2)cc(NC(=O)c2cccc(F)c2)c1	i	i	i	i	?
CC(=O)c1ccc(NC(=O)c2noc(C(C)C)c2[N+](=O)[O-])cc1	i	i	41	i	nt
COc1ccc(N2Cc3cccc(C(=O)O)c3C2=O)cc1	i	i	i	i	i
Cc1nc(C)c(C(=O)N/N=C/c2c[nH]c3ccccc23)s1	i	i	i	i	i
Cc1c(NC(=O)c2cc(C3CC3)on2)c(=O)n(-c2ccccc2)n1C	i	i	i	i	i
CCOc1ccc(NC(=O)c2ccc(CC)s2)c([N+](=O)[O-])c1	34.0	i	23.3	i	i
SMILES	Shiga toxin inh	Giardia FBPA inh	CHX counter	LmPK inh	NS1 function inh
C=CCn1c(=N)n(CC(=O)OC)c2ccccc21	i	i	i	i	i
CC(=O)O[C@@H]1CC[C@]2(C)C(=C[C@@H]([C@@H]3C=C4C[C@@H](OC(C)=O)CC[C@]4(C)C4=C3[C@H]3C[C@@H]5O[C@@]6(CC[C@H](C)CO6)[C@@H](C)[C@@H]5[C@@]3(C)CC4)C3=C2CC[C@@]2(C)[C@H]4[C@@H](C)[C@]5(CC[C@H](C)CO5)O[C@@H]4C[C@H]32)C1	nt	nt	nt	nt	i
Cc1ccc(Cn2c(CCNC(=O)c3cccc(C)c3)nc3ccccc32)cc1	i	nt	i	nt	nt
Fc1ccc(OCc2cc(-c3ccccc3)no2)cc1	89.5	i	69.4	i	i
C(=C\c1nc(N2CCCCCC2)c2ccccc2n1)/c1ccccc1	35.7	i	23.4	i	i
C/C(=C\c1ccccc1)C(=O)Nc1ccc(Cl)cn1	95	i	39	i	i
CCCCOc1ccc(CN2CCSCC2)cc1	42	?	29	i	i
CC(C)OC(=O)NC(C)(C)COC(=O)Nc1cccc(Cl)c1	i	i	14	i	i
O=C(Cc1ccc([N+](=O)[O-])cc1)NCc1cccnc1	i	i	i	i	i
O=C(C1CCCCC1)N1CCN(c2ccnc3cc(Cl)ccc23)CC1	i	i	i	i	i
O=c1c2c3c(sc2nc2n1CCCS2)CCCC3	i	i	41.8	i	i
N=C(N)SCCN1CCCCC1	nt	nt	nt	nt	i
O=C(NN1C(=O)C2C(C1=O)C1C=CC2C12CC2)c1cccc(Cl)c1 (centres undefined)	i	i	i	i	i
Oc1ccc(N=Nc2n[nH]c(-c3ccc(Br)cc3)n2)cc1	i	i	19.5	i	i
CC(Sc1nnc(-c2cccnc2)n1-c1ccccc1)C(=O)NCc1ccc2c(c1)OCO2 (centres undefined)	76	i	40	i	i
COC(=O)Cn1nnc(N2CCOCC2)n1	i	i	40	i	i
COCC(C)Nc1ncnc2c1cnn2-c1ccc(Cl)cc1 (centres undefined)	101.2	i	32.8	i	nt
C=CC[C@@](C(C)=O)(C(=O)OC)C(NC(=O)OC)c1ccccc1 (some centres undefined)	nt	i	nt	nt	nt
CCOC(=O)c1nnc2cc(-c3ccccc3)nn2c1C	i	i	28	i	i
CCC1=C2CC[C@H]3C(=O)NC(=O)[C@H]3[C@H]2[C@@]2(C)C(=NCC3CC3)OC(=O)N2C1=O	nt	i	nt	nt	nt
COc1ccccc1NC(=O)c1cnc(SC)nc1	nt	i	i	i	i
CCOc1cc(C(=S)N2CCCC2)ccc1OCc1ccccc1	i	i	i	i	i
O=C(Nc1cccc(C(F)(F)F)c1)c1ccc2nc(-c3ccco3)c(-c3ccco3)nc2c1	i	?	i	i	5.62µM
CCc1nnc(NC(=O)c2c(C)nn(-c3ccccc3)c2Cl)s1	i	i	42.4	i	i
Cc1ccccc1OCCC(=O)OCC(=O)Nc1ccc(N2CCOCC2)cc1	i	nt	13.7	i	i
SMILES	Shiga toxin inh	Giardia FBPA inh	CHX counter	LmPK inh	NS1 function inh
CC(C)(C)NC(=O)c1cc(-c2ccccc2)n[nH]1	i	i	i	i	nt
O=C(Nc1nnc(C2CC2)s1)c1cccs1	100	nt	51	i	i
O=C(/C=C/Nc1ccc(F)cc1)c1ccc(Oc2ncccn2)cc1	i	i	15.4	i	i
NC(=O)c1ccc(CSc2nc3ccccc3s2)cc1	94	nt	48	i	i
O=C(NCC1CCCO1)c1cc(-c2ccccc2F)no1 (centres undefined)	91	nt	29	i	i
Cc1sc2ncnc(N(C)C3CCCCC3)c2c1C	45	i	i	i	i
CCn1cc(SCC(=O)N2CCc3ccccc32)c2ccccc21	53.9	?	26.9	i	i
Cc1ccc(CCNC(=O)c2nnc(CS(=O)(=O)c3ccccc3)o2)cc1	i	i	i	i	i
CCOC(=O)C1CCN(C(=O)c2ccccc2CCc2ccccc2)CC1	i	i	i	i	i
Cc1nn(-c2ccccc2)c(Cl)c1/C=N/NC(=O)c1ccco1	104	i	52	i	i
Cc1ncsc1CCOC(=O)c1ccc([N+](=O)[O-])cc1	41	i	25	i	i
Cn1c2ccccc2c(=O)c2ccc(-c3ccc4c(c3)OCO4)cc21	46	i	31	i	i
CCCn1c(SCC(=O)N2CCc3ccccc32)nnc1-c1ccco1	i	i	i	i	i
Cc1ccc(-n2c(SCC3CCCCO3)nnc2-c2ccco2)cc1 (centres undefined)	i	i	i	i	i
